{
  "source": "ChEMBL document CHEMBL3988442",
  "about": "“University of Dundee, Small-Polar-MMV Screening Library” (2021)",
  "key": {"[1]": {"biological_target": "T1, Aspartate--tRNA(Asp/Asn) ligase (Mycobacterium tuberculosis (strain ATCC 25618 / H37Rv)) (UniProt P9WFW3)", "T1 sequence (whole entry)": "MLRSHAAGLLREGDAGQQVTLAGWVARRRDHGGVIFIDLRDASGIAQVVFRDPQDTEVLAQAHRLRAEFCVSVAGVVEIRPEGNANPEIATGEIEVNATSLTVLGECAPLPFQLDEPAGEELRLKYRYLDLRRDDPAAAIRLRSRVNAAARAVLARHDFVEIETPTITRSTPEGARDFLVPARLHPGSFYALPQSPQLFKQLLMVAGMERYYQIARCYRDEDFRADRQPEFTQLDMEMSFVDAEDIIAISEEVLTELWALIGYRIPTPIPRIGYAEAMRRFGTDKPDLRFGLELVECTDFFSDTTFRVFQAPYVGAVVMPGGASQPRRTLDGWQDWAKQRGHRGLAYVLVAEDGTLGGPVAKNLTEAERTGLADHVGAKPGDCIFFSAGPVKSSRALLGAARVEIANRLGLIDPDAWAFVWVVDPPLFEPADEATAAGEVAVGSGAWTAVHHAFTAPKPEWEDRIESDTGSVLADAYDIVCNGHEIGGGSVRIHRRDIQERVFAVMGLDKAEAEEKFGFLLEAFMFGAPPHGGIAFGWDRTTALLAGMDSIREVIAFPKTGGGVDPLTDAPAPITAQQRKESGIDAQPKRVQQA", "test": "Assay for Asp RNA synthetase-1 from Mycobacterium tuberculosis", "assay_type": "functional", "parameters": "scale not given: direction of the effect not stated beside the values", "details": "30 µM"}, "[2]": {"biological_target": "Shiga toxin 2 (Escherichia coli O157:H7) (UniProt P09385+P09386)", "test": "E. coli 0.157:H7 Shiga Toxin SOP - stx2 screening assay", "assay_type": "functional", "parameters": "scale not given: direction of the effect not stated beside the values", "details": "30 µM"}},
  "data": [
    {"smiles": "Cc1nc(C)n(CC2CCCN(CCOc3cccc(C#N)c3)C2)n1", "note": "(configuration not stated)", "values": [
      {"measurement": "Percent Effect", "setting": "[1]", "result": 2, "unit": "%"},
      {"measurement": "Percent Effect", "setting": "[2]", "result": 12.2, "unit": "%"}
    ]},
    {"smiles": "CCC(C)N(C)CCNC(=O)NCc1cccc(-n2cncn2)c1", "note": "(configuration not stated)", "values": [
      {"measurement": "Percent Effect", "setting": "[1]", "result": -1.54, "unit": "%"},
      {"measurement": "Percent Effect", "setting": "[2]", "result": -5.27, "unit": "%"}
    ]},
    {"smiles": "CCNC(=O)c1nnn(Cc2ccccc2)c1OC", "values": [
      {"measurement": "Percent Effect", "setting": "[1]", "result": 0.29, "unit": "%"},
      {"measurement": "Percent Effect", "setting": "[2]", "result": -14.9, "unit": "%"}
    ]},
    {"smiles": "O=C(NC1CC1)[C@H]1CC[C@@H]2[C@@H](CCN2c2ncc(F)cn2)O1", "values": [
      {"measurement": "Percent Effect", "setting": "[1]", "result": -4.13, "unit": "%"},
      {"measurement": "Percent Effect", "setting": "[2]", "result": -23, "unit": "%"}
    ]},
    {"smiles": "O=C(Cn1cccnc1=O)NC(Cc1cccs1)c1ccccn1", "note": "(configuration not stated)", "values": [
      {"measurement": "Percent Effect", "setting": "[1]", "result": -0.372, "unit": "%"},
      {"measurement": "Percent Effect", "setting": "[2]", "result": -0.987, "unit": "%"}
    ]},
    {"smiles": "Cc1ccc([C@]2(O)CC[C@H]3CN(Cc4cc(C)c(O)c(C)c4)C[C@H]32)nc1", "values": [
      {"measurement": "Percent Effect", "setting": "[1]", "result": 3.29, "unit": "%"},
      {"measurement": "Percent Effect", "setting": "[2]", "result": -2.26, "unit": "%"}
    ]},
    {"smiles": "O=C(NCCn1ccnc1)N1CCN(Cc2cccs2)CC1", "values": [
      {"measurement": "Percent Effect", "setting": "[1]", "result": 0.0694, "unit": "%"},
      {"measurement": "Percent Effect", "setting": "[2]", "result": -34.2, "unit": "%"}
    ]},
    {"smiles": "CCCc1cc(C(=O)N(C)Cc2cccc3ncccc23)n(C)n1", "values": [
      {"measurement": "Percent Effect", "setting": "[1]", "result": -1.28, "unit": "%"},
      {"measurement": "Percent Effect", "setting": "[2]", "result": -12.5, "unit": "%"}
    ]},
    {"smiles": "O=C(Cc1ccccc1)N1CCC2(CC(=O)N(c3ccsc3)C2)C1", "note": "(configuration not stated)", "values": [
      {"measurement": "Percent Effect", "setting": "[1]", "result": -3.62, "unit": "%"},
      {"measurement": "Percent Effect", "setting": "[2]", "result": -10.4, "unit": "%"}
    ]},
    {"smiles": "CN(Cc1ccc(OC(F)F)cc1)C(=O)CS(=O)(=O)c1ccc(Cl)cc1", "values": [
      {"measurement": "Percent Effect", "setting": "[1]", "result": 0.524, "unit": "%"},
      {"measurement": "Percent Effect", "setting": "[2]", "result": 15, "unit": "%"}
    ]},
    {"smiles": "Cc1ccc(C(=O)N2Cc3c(CN4CCCCC4)nn(C)c3C2)cc1C", "values": [
      {"measurement": "Percent Effect", "setting": "[1]", "result": 4.62, "unit": "%"},
      {"measurement": "Percent Effect", "setting": "[2]", "result": -4.53, "unit": "%"}
    ]},
    {"smiles": "CCCS(=O)(=O)N1CCN(c2cc(-n3cnc(C)c3C)nc(C)n2)CC1", "values": [
      {"measurement": "Percent Effect", "setting": "[1]", "result": -3.39, "unit": "%"},
      {"measurement": "Percent Effect", "setting": "[2]", "result": -17.5, "unit": "%"}
    ]},
    {"smiles": "CC(C)n1ncc2c1NC(=O)CC21C(=O)Nc2c(Cl)cc(Cl)cc21", "note": "(configuration not stated)", "values": [
      {"measurement": "Percent Effect", "setting": "[1]", "result": 0.842, "unit": "%"},
      {"measurement": "Percent Effect", "setting": "[2]", "result": 1.79, "unit": "%"}
    ]},
    {"smiles": "Cc1cc(CN2CCN(C(=O)NCc3ccc(C)s3)CC2)no1", "values": [
      {"measurement": "Percent Effect", "setting": "[1]", "result": -8.25, "unit": "%"},
      {"measurement": "Percent Effect", "setting": "[2]", "result": 0.0703, "unit": "%"}
    ]},
    {"smiles": "CCOc1ccc(CC(CNC(=O)c2occc2C)C(N)=O)cc1", "note": "(configuration not stated)", "values": [
      {"measurement": "Percent Effect", "setting": "[1]", "result": 2.25, "unit": "%"},
      {"measurement": "Percent Effect", "setting": "[2]", "result": 23.6, "unit": "%"}
    ]},
    {"smiles": "Cc1cc(C)n(CC2CCCCN2C(=O)c2ccc3c(c2)OCO3)n1", "note": "(configuration not stated)", "values": [
      {"measurement": "Percent Effect", "setting": "[1]", "result": -5.57, "unit": "%"},
      {"measurement": "Percent Effect", "setting": "[2]", "result": -5.42, "unit": "%"}
    ]}
  ]
}
